PubChem BioAssay (Tox21)
Values joined by “and” are separate entries in the source; they are usually repeats but may differ in a detail not shown here. Identical values can stand only once. Records with an inconclusive call do not appear. More than one record can exist for a structure, and the calls need not agree. Active and inactive are the calls of the source. Unless noted, calls follow the shape of the full dose curve.

How the values were obtained:
[1] = Nuclear factor erythroid 2-related factor 2/antioxidant responsive element (Nrf2/ARE) small molecule agonists: qHTS cell viability counter screen in human keratinocytes (AID 1919968; active = well fitted curve in the direction sought with a large enough effect in the repeat runs; an effect the other way counts as inactive or inconclusive; also: nearly all actives have a fitted effect of over 55% in size; also: potency is read from the fitted curve at half-maximal effect)
Outline: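 Cytotoxicity was multiplexed with the Nrf2/ARE luciferase assay in the same wells. Stably transfected HaCaT keratinocytes were treated with test compounds for 23 h at 37 C. Cell viability was then measured by CellTiter-Fluor fluorescence.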

[2] = Nuclear factor erythroid 2-related factor 2/antioxidant responsive element (Nrf2/ARE) small molecule agonists: luciferase reporter gene qHTS assay in human keratinocytes (AID 1919969); also: nearly all actives have a fitted effect of over 35% in size; also: potency is read from the fitted curve at half-maximal effect
[3] = biological target: Gonadotropin-releasing hormone receptor (Homo sapiens) (UniProt P30968); assay: Human gonadotropin-releasing hormone receptor (GnRHR) small molecule agonists, calcium flux assay in GnRHR-HEK293 cells (AID 1920063); also: nearly all actives have a fitted effect of over 35% in size
Outline: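 Agonist activity was measured as intracellular calcium flux in HEK293 cells engineered to stably express human GnRHR. After dye loading for 1 hour at 37 C, compounds in DMSO were added and fluorescence was followed for 3 minutes.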

[4] = biological target: KiSS-1 receptor (Homo sapiens) (UniProt Q969F8); assay: Human kisspeptin (KISS1R) small molecule agonists, calcium flux assay in KISS1R-HEK293 cells (AID 1920064; active = well fitted curve in the direction sought with a large enough effect in the repeat runs; an effect the other way counts as inactive or inconclusive)
Outline: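 Agonist activity is monitored as intracellular calcium rise in engineered HEK293 cells carrying human KISS1R. Cells are dye-loaded for 1 h at 37 C before compound addition, and fluorescence is recorded for 3 min.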

[5] = G protein-coupled receptor (GPCR) small molecule agonists, calcium flux assay: HEK293 wild type cell line counter screen (AID 1920065)
Outline: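 Seed cells, incubate 18 h (37 C, 5% CO2); add calcium dye, 1 h at 37 C; pin-transfer compounds, ATP control or DMSO; read fluorescence 480/540 nm each second for 3 min.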

[6] = p53 small molecule agonists, cell-based qHTS assay with rat liver microsomes (AID 1963578)
Outline: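 Quantitative HTS of the Tox21 10K library: p53RE-bla cells, rat liver microsomes plus NADPH at 0.5 mg/mL final each, 16 h at 37 C, beta-lactamase fluorescence detection.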

[7] = p53 small molecule agonists, cell-based qHTS assay with human liver microsomes: qHTS cell viability counter screen (AID 1963579); also: nearly all actives have a fitted effect of over 45% in size
Outline: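 Viability of p53RE-bla cells is measured as CellTiter-Glo luminescence following a 16 h, 37 C incubation with compound, liver microsomes from human donors and NADPH.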

[8] = p53 small molecule agonists, cell-based qHTS assay with rat liver microsomes: qHTS cell viability counter screen (AID 1963580); also: nearly all actives have a fitted effect of over 45% in size
Outline: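 Luminescent ATP readout (CellTiter-Glo, 30 min at room temperature) reports viability of p53RE-bla HCT-116 cells after 16 h at 37 C with test compounds under metabolic activation by rat liver microsomes and NADPH at 0.5 mg/mL final each.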

[9] = p53 small molecule agonists, cell-based qHTS assay: qHTS cell viability counter screen (AID 1963581); also: nearly all actives have a fitted effect of over 45% in size
Outline: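 Viability was counter-screened in parallel with the p53 agonist reporter by measuring intracellular ATP luminescence in the same HCT-116 p53RE-bla wells after 16 h compound treatment at 37 C.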

[10] = p53 small molecule agonists, cell-based qHTS assay (AID 1963582; active = well fitted activation curve with a large enough effect in the signal ratio in the repeat runs, not every such curve was filed as active; the % refers to the signal ratio; also: potency is read from the fitted curve at half-maximal effect)
Outline: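 Cells carrying a p53-responsive bla reporter are treated with test compounds for 16 h at 37 C; beta-lactamase activity is then detected with LiveBLAzer B/G FRET substrate after 2 h at room temperature.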

[11] = biological target: 5-hydroxytryptamine receptor 2A (Homo sapiens) (UniProt P28223); assay: 5-hydroxytryptamine receptor 2A (HTR2A) small molecule antagonists, cell-based qHTS assay (AID 1963586); also: nearly all actives have a fitted effect of over 45% in size
Outline: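 CHO cells stably expressing human HTR2A were plated for 18 h at 37 C, then loaded with calcium dye for 1 h. Compounds were preincubated 5 min at room temperature before DOI (4 nM solution) was added. Kinetic fluorescence was read for 3 min.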

[12] = biological target: 5-hydroxytryptamine receptor 2A (Homo sapiens) (UniProt P28223); assay: 5-hydroxytryptamine receptor 2A (HTR2A) small molecule agonists, cell-based qHTS assay (AID 1963587); also: nearly all actives have a fitted effect of over 30% in size
Outline: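 HTR2A-CHO cells, plated 18 h at 37 C/5% CO2, dye-loaded 1 h at 37 C; compounds in DMSO added by pin tool (agonist mode). Intracellular calcium flux read as kinetic fluorescence on FDSS over 2 min at 1 s intervals.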

[13] = biological target: Muscarinic acetylcholine receptor M1 (Homo sapiens) (UniProt P11229); assay: Cholinergic receptor muscarinic 1 (CHRM1) small molecule antagonists, cell-based qHTS assay (AID 1963588); also: nearly all actives have a fitted effect of over 40% in size
Outline: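 Compounds were tested at 15 concentrations in three independent runs. Dye-loaded CHRM1-CHO cells were exposed 5 min at room temperature before stimulation by acetylcholine added at 50nM. Intracellular calcium was read kinetically on FDSS for 3 min.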

[14] = cAMP Responsive Elements (CRE) small molecule antagonists, cell-based qHTS assay (AID 1963591; active = well fitted inhibition curve with a large enough effect in the signal ratio in the repeat runs, not every such curve was filed as active; the % refers to the signal ratio)
Outline: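 Cells (CRE-bla HEK 293T, DMEM with 10% dialyzed FBS and 25 mM HEPES) are seeded and incubated 18 h. Compounds are added with NKH477 agonist at 0.25 uM final for 3 h, then FRET substrate for 2 h.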

[15] = biological target: Beta-2 adrenergic receptor (Homo sapiens) (UniProt P07550); assay: Adrenergic beta2 receptor (ADRB2) small molecule antagonists, cell-based qHTS assay (AID 1963592); also: series mostly up to about 92 µM; nearly all actives have a fitted effect of over 50% in size
Outline: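 Assay format: CHO-ADRB2 cells, 18-20hr seeding at 37C/5% CO2, then compound plus 1nM isoproterenol agonist mix for 0.5hr RT. Homogeneous time-resolved fluorescence cAMP detection after 1hr, expressed as 665/615 nm ratio.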

[16] = biological target: Beta-2 adrenergic receptor (Homo sapiens) (UniProt P07550); assay: Adrenergic beta2 receptor (ADRB2) small molecule agonists, cell-based qHTS assay (AID 1963593);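 also: CHO cells stably overexpressing human ADRB2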
Outline: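 CHO cells stably over-expressing ADRB2 were plated overnight at 37C, then dosed with compounds plus a stimulation mix containing 100uM IBMX and 25uM Ro-20-1724 for 0.5hr at room temperature. cAMP was measured by HTRF competition, 1hr.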

[17] = biological target: D(2) dopamine receptor (Homo sapiens) (UniProt P14416); assay: Dopamine D2 receptor (DRD2) small molecule agonists, cell-based qHTS assay (AID 1963594); also: nearly all actives have a fitted effect of over 35% in size
Outline: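 HEK293 cells stably expressing DRD2 were cultured 24 h at 37 C, then given Ro20-1724 (0.1 mM final) and compounds for 10 min at room temperature. NKH477 (200nM) was then added for 30 min. cAMP was read by HTRF.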

[18] = cAMP Responsive Elements (CRE) small molecule agonists, cell-based qHTS assay (AID 1963590)
Outline: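 Cells carrying a CRE-driven beta-lactamase reporter (HEK 293T) are seeded, incubated overnight (18 h), and treated with test compounds for 3 h at 37 C; reporter activity is then detected with a FRET substrate after 2 h at room temperature.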

[19] = biological target: D(2) dopamine receptor (Homo sapiens) (UniProt P14416); assay: Dopamine D2 receptor (DRD2) small molecule antagonists, cell-based qHTS assay (AID 1963595; active = well fitted inhibition curve with a large enough effect in the signal ratio in the repeat runs, with a control signal flat; the % refers to the signal ratio)
Outline: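 In this cell-based antagonist screen, compounds act for 10 min at room temperature before a 30 min challenge with 12 nM quinpirole and 200 nM NKH477. cAMP is quantified by HTRF competition in DRD2-HEK293 cells containing 0.1 mM Ro20-1724.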

[20] = p53 small molecule agonists, cell-based qHTS assay with human liver microsomes (AID 1963577);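 also: p53 response element beta-lactamase reporter cells with liver microsomes plus NADPH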
Outline: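 HLM-supplemented p53RE-bla reporter assay: 16 h compound exposure at 37 C, microsomes and NADPH each 0.5 mg/mL final, read by fluorescence intensity.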

Measured: Potency

Chain of Gonadotropin-releasing hormone receptor (Homo sapiens) (P30968 whole entry, looked up): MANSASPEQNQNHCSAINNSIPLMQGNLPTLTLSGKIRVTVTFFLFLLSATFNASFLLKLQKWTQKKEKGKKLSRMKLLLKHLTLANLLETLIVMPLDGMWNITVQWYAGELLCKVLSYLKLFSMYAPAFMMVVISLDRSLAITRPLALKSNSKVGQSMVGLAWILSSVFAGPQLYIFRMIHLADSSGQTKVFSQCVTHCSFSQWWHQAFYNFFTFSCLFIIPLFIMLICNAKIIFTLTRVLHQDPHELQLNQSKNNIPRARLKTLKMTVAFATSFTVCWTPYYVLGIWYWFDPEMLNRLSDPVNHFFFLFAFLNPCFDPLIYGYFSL
Chain of Beta-2 adrenergic receptor (Homo sapiens) (P07550 whole entry, looked up): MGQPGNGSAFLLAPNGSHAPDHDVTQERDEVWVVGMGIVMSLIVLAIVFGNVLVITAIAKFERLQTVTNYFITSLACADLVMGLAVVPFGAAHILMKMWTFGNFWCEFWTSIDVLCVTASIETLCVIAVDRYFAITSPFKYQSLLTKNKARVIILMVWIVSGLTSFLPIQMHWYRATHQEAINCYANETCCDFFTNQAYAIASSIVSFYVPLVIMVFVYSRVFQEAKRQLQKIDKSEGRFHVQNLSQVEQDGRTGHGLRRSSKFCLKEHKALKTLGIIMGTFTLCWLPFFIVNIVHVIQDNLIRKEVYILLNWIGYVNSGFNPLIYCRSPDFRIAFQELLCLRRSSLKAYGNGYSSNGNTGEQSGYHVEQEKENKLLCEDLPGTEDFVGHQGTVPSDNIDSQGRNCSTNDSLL
Chain of Muscarinic acetylcholine receptor M1 (Homo sapiens) (P11229 whole entry, looked up): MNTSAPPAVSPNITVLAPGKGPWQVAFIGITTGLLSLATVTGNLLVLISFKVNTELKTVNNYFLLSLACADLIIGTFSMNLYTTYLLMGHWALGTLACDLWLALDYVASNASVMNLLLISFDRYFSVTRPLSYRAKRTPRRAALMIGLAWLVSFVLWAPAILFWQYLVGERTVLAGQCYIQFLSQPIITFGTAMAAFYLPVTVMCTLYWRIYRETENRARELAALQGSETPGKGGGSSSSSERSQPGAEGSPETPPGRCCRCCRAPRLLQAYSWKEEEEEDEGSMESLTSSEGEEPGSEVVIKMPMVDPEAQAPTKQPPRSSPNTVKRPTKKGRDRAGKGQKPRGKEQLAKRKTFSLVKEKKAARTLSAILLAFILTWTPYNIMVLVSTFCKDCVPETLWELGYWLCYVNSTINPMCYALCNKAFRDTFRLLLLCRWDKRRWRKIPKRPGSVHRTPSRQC
Chain of KiSS-1 receptor (Homo sapiens) (Q969F8 whole entry, looked up): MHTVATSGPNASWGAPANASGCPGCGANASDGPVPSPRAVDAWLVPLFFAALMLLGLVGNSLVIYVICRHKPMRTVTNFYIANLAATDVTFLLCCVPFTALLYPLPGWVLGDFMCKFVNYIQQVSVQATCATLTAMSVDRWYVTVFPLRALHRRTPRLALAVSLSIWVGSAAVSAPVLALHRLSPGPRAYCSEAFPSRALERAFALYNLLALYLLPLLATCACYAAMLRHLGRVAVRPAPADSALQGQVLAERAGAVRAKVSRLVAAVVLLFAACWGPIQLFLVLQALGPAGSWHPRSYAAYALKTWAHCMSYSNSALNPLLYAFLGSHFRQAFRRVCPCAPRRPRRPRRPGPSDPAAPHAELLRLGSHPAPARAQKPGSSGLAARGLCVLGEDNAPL
Chain of D(2) dopamine receptor (Homo sapiens) (P14416 whole entry, looked up): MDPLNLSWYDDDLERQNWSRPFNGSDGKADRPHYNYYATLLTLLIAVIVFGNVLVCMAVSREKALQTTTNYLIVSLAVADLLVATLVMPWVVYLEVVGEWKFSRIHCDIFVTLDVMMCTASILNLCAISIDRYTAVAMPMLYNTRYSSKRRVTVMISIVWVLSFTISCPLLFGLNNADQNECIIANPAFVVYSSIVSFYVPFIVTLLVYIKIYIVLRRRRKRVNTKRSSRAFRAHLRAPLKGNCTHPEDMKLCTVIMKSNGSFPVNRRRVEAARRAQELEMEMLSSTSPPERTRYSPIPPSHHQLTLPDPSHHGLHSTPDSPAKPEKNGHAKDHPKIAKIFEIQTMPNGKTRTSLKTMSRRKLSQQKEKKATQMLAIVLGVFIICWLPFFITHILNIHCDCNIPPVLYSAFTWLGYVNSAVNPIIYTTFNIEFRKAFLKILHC
Chain of 5-hydroxytryptamine receptor 2A (Homo sapiens) (P28223 whole entry, looked up): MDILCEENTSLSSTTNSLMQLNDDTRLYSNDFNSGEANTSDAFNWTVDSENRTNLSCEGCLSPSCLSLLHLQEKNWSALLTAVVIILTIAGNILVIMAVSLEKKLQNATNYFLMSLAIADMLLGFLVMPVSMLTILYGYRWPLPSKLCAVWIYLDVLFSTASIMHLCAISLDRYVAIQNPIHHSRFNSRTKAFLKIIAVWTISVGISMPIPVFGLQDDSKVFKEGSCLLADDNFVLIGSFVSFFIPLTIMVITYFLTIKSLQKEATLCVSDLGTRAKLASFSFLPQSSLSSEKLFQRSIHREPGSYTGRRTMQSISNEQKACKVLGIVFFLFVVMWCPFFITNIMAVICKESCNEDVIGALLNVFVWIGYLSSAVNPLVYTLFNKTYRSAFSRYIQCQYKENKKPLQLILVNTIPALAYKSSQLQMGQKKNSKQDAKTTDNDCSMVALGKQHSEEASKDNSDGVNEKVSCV

CN(C)C(=O)Nc1ccc(Cl)c(Cl)c1
not listed: [18] | [19] | [20]
inactive: all other assays above

c1ccc2[nH]ccc2c1
6.01 µM (active) and inactive: [2]
8.49 µM (active) and inactive: [1]
not listed: [20]
inactive: all other assays above

CCCCCCCCCCCC(=O)OC
not listed: [6]
inactive: all other assays above

Cc1ccc(C)c(C)c1
not listed: [16] | [20]
inactive: all other assays above

[Na+]
not listed: [6]
inactive: all other assays above

COCN(COC)c1nc(N(COC)COC)nc(N(COC)COC)n1
not listed: [6] | [16]
inactive: all other assays above

CCc1cccc(C)c1N
not listed: [20]
inactive: all other assays above

CCNC(=S)NCC
not listed: [6] | [11] | [13] | [16]
inactive: all other assays above

CC(C)Cc1ccc(C(C)C(=O)O)cc1 (stereo unspecified)
not listed: [6] | [10] | [11] | [12] | [13] | [18] | [19]
inactive: all other assays above

Nc1ccc2c(O)cc(S(=O)(=O)O)cc2c1
active: [10] 12.9 µM and 16.2 µM
not listed: [6] | [11] | [15] | [16]
inactive: all other assays above

COc1cc(NC(=O)CC(C)=O)c(OC)cc1Cl
not listed: [6] | [11] | [14] | [16] | [18]
inactive: all other assays above

NC(=O)c1ccccc1O
not listed: [6] | [11] | [12] | [13] | [17]
inactive: all other assays above

CC(=O)O[C@]1(C(C)=O)CC[C@H]2[C@@H]3C[C@H](C)C4=CC(=O)CC[C@]4(C)[C@H]3CC[C@@]21C
not listed: [6] | [11] | [12] | [13] | [14] | [18]
inactive: all other assays above

COC(=O)c1ccc(C)cc1
not listed: [16] | [20]
inactive: all other assays above
